# In ChEMBL document CHEMBL1961873, “Compounds: GSK PKIS; Assays: Nanosyn kinase panel” (2012):
# Columns and labels:
# [1] = biological target: Sphingosine kinase 1 (Homo sapiens) (UniProt Q9NYA1); conditions: at 1 µM;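 also: mean SPHK1 inhibition value reported from the GSK PKIS kinase panel screen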
# [2] = biological target: T1, Sphingosine kinase 2 (Homo sapiens) (UniProt Q9NRA0); conditions: at 0.1 µM
# T1 sequence (whole entry): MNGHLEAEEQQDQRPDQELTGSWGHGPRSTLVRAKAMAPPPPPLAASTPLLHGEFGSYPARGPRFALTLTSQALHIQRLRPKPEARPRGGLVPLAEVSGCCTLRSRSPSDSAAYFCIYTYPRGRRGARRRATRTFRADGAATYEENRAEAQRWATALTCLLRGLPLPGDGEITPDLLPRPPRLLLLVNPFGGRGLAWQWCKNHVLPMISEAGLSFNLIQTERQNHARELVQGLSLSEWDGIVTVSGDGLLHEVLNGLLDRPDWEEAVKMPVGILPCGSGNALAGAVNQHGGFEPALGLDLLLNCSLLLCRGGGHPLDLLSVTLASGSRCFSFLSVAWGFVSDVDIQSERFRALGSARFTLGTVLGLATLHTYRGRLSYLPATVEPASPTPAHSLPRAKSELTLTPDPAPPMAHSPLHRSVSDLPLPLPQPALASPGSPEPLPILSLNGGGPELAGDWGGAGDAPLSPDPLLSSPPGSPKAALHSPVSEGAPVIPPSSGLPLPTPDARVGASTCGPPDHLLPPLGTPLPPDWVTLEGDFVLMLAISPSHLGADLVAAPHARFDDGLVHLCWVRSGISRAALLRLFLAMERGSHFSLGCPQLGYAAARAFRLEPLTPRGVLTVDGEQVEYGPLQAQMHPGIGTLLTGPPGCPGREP
# [3] = biological target: T1, Sphingosine kinase 2 (Homo sapiens); conditions: at 1 µM
# [4] = biological target: Casein kinase II subunit alpha (Homo sapiens) (UniProt P68400); conditions: at 0.1 µM
# [5] = biological target: Casein kinase II subunit alpha (Homo sapiens) (UniProt P68400); conditions: at 1 µM
# [6] = biological target: T2, Inhibitor of nuclear factor kappa-B kinase subunit alpha (Homo sapiens) (UniProt O15111); conditions: at 0.1 µM
# T2 sequence (whole entry): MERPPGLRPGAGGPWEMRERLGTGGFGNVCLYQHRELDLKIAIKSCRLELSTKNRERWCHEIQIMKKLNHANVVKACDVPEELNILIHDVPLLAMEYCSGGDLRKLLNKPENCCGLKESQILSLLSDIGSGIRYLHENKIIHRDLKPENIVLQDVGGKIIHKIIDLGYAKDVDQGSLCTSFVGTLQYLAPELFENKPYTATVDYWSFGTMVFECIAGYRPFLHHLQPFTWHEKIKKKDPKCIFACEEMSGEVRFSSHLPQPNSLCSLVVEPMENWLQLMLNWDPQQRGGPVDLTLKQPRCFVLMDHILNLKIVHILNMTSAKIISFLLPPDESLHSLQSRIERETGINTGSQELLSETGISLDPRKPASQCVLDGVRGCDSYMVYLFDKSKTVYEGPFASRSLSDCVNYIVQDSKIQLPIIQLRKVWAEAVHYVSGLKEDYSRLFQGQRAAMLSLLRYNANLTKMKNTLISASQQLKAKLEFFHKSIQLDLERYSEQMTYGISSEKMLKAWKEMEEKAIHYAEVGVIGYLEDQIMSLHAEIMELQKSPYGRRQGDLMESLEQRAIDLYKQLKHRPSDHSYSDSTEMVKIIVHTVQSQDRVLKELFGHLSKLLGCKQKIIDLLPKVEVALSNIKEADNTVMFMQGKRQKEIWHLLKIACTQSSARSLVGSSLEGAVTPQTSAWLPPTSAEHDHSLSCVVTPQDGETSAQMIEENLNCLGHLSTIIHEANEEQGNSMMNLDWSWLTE
# [7] = biological target: T2, Inhibitor of nuclear factor kappa-B kinase subunit alpha (Homo sapiens); conditions: at 1 µM
# [8] = biological target: T3, Inhibitor of nuclear factor kappa-B kinase subunit beta (Homo sapiens) (UniProt O14920); conditions: at 0.1 µM
# T3 sequence (whole entry): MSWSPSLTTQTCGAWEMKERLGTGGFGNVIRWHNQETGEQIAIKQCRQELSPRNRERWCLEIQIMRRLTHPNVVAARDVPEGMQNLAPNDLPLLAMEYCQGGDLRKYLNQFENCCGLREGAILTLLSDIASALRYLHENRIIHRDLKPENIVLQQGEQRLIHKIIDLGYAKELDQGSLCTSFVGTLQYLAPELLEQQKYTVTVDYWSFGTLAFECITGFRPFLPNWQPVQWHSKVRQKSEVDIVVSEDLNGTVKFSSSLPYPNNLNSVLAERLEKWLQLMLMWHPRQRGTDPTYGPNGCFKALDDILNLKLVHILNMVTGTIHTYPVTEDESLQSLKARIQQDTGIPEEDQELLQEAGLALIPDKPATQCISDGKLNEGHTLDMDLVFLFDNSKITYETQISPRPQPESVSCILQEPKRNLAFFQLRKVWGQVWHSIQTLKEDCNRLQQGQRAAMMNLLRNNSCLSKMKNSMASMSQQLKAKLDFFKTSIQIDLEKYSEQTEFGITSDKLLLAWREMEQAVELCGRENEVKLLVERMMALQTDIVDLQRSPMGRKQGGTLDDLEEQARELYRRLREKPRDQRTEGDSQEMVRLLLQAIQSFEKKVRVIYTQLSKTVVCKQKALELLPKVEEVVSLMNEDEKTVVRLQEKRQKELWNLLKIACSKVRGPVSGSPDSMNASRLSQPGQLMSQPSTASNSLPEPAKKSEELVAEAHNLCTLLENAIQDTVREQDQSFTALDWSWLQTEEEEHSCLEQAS
# [9] = biological target: T3, Inhibitor of nuclear factor kappa-B kinase subunit beta (Homo sapiens); conditions: at 1 µM
# [10] = biological target: T4, Inhibitor of nuclear factor kappa-B kinase subunit epsilon (Homo sapiens) (UniProt Q14164); conditions: at 0.1 µM
# T4 sequence (whole entry): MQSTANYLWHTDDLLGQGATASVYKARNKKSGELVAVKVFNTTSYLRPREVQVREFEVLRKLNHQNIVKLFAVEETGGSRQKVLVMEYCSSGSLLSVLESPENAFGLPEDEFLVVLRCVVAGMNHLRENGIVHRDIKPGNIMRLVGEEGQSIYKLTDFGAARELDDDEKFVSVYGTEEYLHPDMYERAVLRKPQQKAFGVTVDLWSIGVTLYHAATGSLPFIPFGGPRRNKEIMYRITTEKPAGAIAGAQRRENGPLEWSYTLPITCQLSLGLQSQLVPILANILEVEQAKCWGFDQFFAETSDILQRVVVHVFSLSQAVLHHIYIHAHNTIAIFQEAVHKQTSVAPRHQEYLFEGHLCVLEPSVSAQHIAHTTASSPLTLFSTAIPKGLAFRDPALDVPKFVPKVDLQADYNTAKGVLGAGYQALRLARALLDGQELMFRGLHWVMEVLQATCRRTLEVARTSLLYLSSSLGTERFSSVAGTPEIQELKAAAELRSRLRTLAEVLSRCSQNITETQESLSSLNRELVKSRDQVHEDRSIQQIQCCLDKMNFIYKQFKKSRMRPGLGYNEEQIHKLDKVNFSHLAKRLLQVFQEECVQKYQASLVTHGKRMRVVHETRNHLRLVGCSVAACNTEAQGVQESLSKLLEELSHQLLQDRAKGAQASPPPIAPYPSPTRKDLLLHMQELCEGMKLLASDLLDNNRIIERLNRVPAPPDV
# [11] = biological target: T4, Inhibitor of nuclear factor kappa-B kinase subunit epsilon (Homo sapiens); conditions: at 1 µM
# [12] = biological target: T5, Serine/threonine-protein kinase Nek1 (Homo sapiens) (UniProt Q96PY6); conditions: at 0.1 µM
# T5 sequence (whole entry): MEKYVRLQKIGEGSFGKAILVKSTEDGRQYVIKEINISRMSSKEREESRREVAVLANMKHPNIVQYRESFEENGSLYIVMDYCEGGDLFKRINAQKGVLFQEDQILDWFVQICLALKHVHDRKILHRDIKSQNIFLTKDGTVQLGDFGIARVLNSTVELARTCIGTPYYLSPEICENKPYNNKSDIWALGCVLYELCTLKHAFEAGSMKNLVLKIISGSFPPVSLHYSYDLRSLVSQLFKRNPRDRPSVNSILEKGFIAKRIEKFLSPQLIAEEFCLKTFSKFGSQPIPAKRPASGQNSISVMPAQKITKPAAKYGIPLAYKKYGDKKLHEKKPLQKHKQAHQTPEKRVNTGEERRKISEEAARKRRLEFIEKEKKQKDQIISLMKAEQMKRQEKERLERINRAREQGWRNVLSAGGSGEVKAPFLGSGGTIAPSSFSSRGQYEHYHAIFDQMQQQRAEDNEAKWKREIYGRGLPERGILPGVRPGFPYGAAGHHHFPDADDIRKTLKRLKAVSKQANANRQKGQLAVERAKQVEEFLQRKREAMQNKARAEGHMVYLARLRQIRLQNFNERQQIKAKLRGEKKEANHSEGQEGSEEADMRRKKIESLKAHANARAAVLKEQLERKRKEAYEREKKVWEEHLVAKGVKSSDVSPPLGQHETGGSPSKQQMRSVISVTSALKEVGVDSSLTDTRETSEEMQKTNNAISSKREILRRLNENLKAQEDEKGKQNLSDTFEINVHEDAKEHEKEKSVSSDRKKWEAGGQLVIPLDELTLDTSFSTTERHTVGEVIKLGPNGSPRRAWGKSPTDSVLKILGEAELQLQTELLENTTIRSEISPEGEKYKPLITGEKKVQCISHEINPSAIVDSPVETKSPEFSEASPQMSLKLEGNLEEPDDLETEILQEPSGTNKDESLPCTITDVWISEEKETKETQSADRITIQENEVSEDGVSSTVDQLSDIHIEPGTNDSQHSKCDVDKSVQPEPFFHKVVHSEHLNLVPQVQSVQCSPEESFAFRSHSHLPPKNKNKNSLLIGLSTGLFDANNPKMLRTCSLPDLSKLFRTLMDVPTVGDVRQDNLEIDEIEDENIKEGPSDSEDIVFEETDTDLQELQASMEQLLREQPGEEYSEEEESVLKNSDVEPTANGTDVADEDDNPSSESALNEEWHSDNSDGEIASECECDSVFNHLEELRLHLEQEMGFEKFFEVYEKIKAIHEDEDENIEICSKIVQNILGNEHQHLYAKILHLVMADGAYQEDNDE
# [13] = biological target: T5, Serine/threonine-protein kinase Nek1 (Homo sapiens); conditions: at 1 µM
# [14] = biological target: T6, Serine/threonine-protein kinase Nek2 (Homo sapiens) (UniProt P51955); conditions: at 0.1 µM
# T6 sequence (whole entry): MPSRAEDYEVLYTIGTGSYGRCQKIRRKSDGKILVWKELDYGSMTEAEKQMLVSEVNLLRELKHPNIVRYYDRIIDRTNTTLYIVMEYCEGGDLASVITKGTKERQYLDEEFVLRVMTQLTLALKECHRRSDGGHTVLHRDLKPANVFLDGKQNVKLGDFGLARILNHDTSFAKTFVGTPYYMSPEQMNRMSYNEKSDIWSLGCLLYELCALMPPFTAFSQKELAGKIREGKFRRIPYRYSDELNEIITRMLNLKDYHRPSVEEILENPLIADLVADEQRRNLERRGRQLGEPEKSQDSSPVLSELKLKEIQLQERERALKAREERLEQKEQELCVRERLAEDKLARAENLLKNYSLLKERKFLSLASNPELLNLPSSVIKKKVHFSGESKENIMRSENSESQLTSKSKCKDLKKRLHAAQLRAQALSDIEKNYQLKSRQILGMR
# [15] = biological target: T6, Serine/threonine-protein kinase Nek2 (Homo sapiens); conditions: at 1 µM
# [16] = biological target: Serine/threonine-protein kinase Nek6 (Homo sapiens) (UniProt Q9HC98); conditions: at 0.1 µM
# [17] = biological target: Serine/threonine-protein kinase Nek6 (Homo sapiens) (UniProt Q9HC98); conditions: at 1 µM
# [18] = biological target: Serine/threonine-protein kinase Nek7 (Homo sapiens) (UniProt Q8TDX7); conditions: at 0.1 µM
# [19] = biological target: Serine/threonine-protein kinase Nek7 (Homo sapiens) (UniProt Q8TDX7); conditions: at 1 µM
# [20] = biological target: T7, Serine/threonine-protein kinase Nek9 (Homo sapiens) (UniProt Q8TD19); conditions: at 0.1 µM;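 also: reported value is the mean percent inhibition of NEK9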
# T7 sequence (whole entry): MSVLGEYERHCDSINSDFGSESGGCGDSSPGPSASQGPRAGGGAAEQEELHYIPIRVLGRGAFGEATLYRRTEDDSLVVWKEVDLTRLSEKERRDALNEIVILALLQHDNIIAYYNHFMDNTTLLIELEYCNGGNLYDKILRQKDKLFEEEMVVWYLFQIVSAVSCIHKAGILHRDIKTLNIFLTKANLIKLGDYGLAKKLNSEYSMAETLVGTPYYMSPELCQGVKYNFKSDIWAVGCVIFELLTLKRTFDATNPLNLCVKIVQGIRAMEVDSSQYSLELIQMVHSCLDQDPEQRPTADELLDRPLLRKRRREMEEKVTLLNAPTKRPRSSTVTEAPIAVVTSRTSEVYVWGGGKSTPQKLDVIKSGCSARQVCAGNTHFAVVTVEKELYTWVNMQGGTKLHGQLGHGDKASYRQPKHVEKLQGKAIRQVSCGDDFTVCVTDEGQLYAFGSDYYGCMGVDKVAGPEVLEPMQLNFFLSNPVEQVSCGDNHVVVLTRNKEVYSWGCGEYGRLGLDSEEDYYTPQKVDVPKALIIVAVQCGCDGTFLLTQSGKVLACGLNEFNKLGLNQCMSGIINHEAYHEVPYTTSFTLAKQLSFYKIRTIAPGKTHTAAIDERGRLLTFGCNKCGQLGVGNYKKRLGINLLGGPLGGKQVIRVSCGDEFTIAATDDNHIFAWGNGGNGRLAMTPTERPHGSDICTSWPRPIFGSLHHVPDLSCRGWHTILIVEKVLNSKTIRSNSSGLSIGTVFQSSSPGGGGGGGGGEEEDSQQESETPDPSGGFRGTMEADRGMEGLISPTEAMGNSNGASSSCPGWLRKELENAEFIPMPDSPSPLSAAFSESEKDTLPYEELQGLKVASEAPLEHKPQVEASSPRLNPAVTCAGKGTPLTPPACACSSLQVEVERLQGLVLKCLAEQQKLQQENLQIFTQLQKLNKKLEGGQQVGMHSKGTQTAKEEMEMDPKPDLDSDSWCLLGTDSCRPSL
# Serine/threonine-protein kinase Nek7 (Homo sapiens), sequence (Q8TDX7 whole entry, looked up): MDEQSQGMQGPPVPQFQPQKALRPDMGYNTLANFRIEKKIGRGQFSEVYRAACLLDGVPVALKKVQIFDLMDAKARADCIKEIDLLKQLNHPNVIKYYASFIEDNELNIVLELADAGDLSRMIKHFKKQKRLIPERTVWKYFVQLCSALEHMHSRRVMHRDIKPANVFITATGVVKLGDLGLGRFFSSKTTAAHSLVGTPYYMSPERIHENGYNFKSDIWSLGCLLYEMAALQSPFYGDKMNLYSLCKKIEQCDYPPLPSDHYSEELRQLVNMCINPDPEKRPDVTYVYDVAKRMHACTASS
# Casein kinase II subunit alpha (Homo sapiens), sequence (P68400 whole entry, looked up): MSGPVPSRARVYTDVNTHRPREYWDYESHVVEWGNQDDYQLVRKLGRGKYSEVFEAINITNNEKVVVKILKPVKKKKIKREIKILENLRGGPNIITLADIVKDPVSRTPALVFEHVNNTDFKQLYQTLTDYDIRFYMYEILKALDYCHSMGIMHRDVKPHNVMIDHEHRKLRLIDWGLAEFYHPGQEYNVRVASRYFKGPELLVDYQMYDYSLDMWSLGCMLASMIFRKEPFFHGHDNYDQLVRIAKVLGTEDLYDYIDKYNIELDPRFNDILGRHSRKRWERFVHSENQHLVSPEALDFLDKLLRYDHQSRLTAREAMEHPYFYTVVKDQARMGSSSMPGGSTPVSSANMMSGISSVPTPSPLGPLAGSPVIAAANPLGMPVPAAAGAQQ
# Serine/threonine-protein kinase Nek6 (Homo sapiens), sequence (Q9HC98 whole entry): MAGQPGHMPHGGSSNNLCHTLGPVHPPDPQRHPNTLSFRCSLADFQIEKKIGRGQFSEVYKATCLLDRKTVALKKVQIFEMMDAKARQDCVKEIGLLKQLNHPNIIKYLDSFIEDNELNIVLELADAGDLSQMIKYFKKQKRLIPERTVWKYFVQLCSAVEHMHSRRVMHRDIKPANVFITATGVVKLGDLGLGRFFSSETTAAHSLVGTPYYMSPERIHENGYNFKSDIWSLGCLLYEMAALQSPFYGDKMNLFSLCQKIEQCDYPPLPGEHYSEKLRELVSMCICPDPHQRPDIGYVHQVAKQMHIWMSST
# Sphingosine kinase 1 (Homo sapiens), sequence (Q9NYA1 whole entry): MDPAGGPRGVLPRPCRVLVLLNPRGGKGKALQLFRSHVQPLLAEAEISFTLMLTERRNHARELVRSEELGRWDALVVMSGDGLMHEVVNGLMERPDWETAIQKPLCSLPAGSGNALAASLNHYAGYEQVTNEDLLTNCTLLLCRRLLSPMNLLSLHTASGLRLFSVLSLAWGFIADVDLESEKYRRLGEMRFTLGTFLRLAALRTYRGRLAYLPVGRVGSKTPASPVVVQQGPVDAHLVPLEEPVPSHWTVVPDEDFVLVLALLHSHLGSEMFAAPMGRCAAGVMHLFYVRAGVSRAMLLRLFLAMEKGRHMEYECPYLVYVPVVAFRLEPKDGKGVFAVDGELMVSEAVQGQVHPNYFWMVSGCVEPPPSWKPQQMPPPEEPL
smiles,measurement,setting,value
CS(=O)(=O)CCNCc1ccc(-c2ccc3ncnc(Nc4ccc(OCc5cccc(F)c5)c(C(F)(F)F)c4)c3c2)o1,inhibition,[1],-2.4%
same,inhibition,[2],0.03%
same,inhibition,[3],0.79%
same,inhibition,[4],3.22%
same,inhibition,[5],5.65%
same,inhibition,[6],7.6%
same,inhibition,[7],5.45%
same,inhibition,[8],5.87%
same,inhibition,[9],5.15%
same,inhibition,[10],5.42%
same,inhibition,[11],2.73%
same,inhibition,[12],2.28%
same,inhibition,[13],4.09%
same,inhibition,[14],4.44%
same,inhibition,[15],3.68%
same,inhibition,[16],2.48%
same,inhibition,[17],3.62%
same,inhibition,[18],4.72%
same,inhibition,[19],4.32%
same,inhibition,[20],7.55%
